# Test results: PubChem BioAssay AID720533 (National Center for Advancing Translational Sciences (NCATS), 2013)
# Out of some 18,000 compounds screened, about 750 (4.2%) were called active. Roughly 13% stayed inconclusive and do not appear here. Calls come from the whole dose curve; tested in HEK293 cells. This excerpt belongs to a sample that is enriched for actives. Positions of bridges follow the written chain, without caps; N, C: chain ends. Residues, ends and D or L forms follow the SMILES beside them.
# Assay: qHTS for Inhibitors of binding or entry into cells for Lassa Virus
# Settings: Lassa virus pseudotyped entry inhibition, cell-based qHTS; series mostly up to 49.2 µM; activity change, negative = inhibition: at the top concentration
# % is set by controls: 0 for no effect and ±100 for the full control effect; potency is the fitted concentration of half-maximal effect.
SMILES,"activity change, negative = inhibition",Potency
COC1=C[C@H](C(=O)N[C@H]2CCCC[C@H]2NC(C)=O)[C@H](C)[C@@H](c2ccccc2)CC1=O,-1.51% [at 8.59 µM] (inactive),–
CC[C@@]12C=C(/C=C/c3ccccc3)[C@](CC)(C1)[C@H](c1ccccc1)CC2=O,inactive,–
Cc1ccc(-c2ccnc(-n3ncc(C(=O)N(C)Cc4cccc5ncccc45)c3C3CC3)n2)o1,inactive,–
CC(=O)c1c(O)c(C)c(O)c(Cc2c(O)c3c(c(C(=O)/C=C\c4ccccc4)c2O)OC(C)(C)C=C3)c1O,–,15.8 µM (active)
O=C(CCN1Cc2ccccc2OC(c2ccccc2)C1)N[C@@H]1CS(=O)(=O)C[C@H]1O (some centres undefined),-3.72% (inactive),–
O=C(C=Cc1ccccc1)Nc1cccc(C(=O)N2CCCCC2)c1,28.6% (inactive),–
O=C(O)CCC(=O)O,-0.191% (inactive),–
COc1ccc(CC2c3cc(OC)c(OC)cc3CC[N+]2(C)CCC(=O)OCCCCCOC(=O)CC[N+]2(C)CCc3cc(OC)c(OC)cc3C2Cc2ccc(OC)c(OC)c2)cc1OC (centres undefined),-6.74% [at 17.8 µM] (inactive),–
O[C@H]1CN(CC2CCCCC2)[C@@H](c2ccccc2)C[C@H]1n1cc(-c2ccc(F)cc2)nn1,-22.3% (inactive),–
CC(C)C[C@@H](CC(=O)N[C@@H](CCC(=O)O)CC(=O)O)NC(=O)[C@@H]1CCCC[C@H]1NC(=O)C[C@@H](NC(=O)C[C@H](CO)NC(=O)[C@@H]1CCCC[C@H]1N)C(C)C,-3.83% (inactive),–
C[C@@]12CC[C@H]3[C@@H](CC[C@]4(O)C[C@H](O)CC[C@@]34C=O)[C@]1(O)CC[C@@H]2C1=CC(=O)OC1,–,1.26 µM (active)
CC(=O)OCC(=O)[C@@]1(O)CCC2C3CCC4=CC(=O)CC[C@]4(C)C3C(=O)C[C@]21C (some centres undefined),-0.0255% (inactive),–
C[C@@H](O)[C@@H]1NC(=O)[C@H](CCCCN)NC(=O)[C@H](Cc2c[nH]c3ccccc23)NC(=O)[C@H](Cc2ccccc2)NC(=O)[C@H](Cc2ccccc2)NC(=O)[C@H](CC(N)=O)NC(=O)[C@H](CCCCN)NC(=O)[C@@H](NC(=O)[C@@H]2CCCN2)CSSC[C@@H](C(=O)N[C@@H](CCCCN)C(=O)O)NC(=O)[C@H](CO)NC(=O)[C@H](CO)NC(=O)[C@H](Cc2ccccc2)NC1=O (H-PCKNFFWKTFSSCK-OH; disulfide 2-13),-1.87% (inactive),–
COc1cccc([C@@H]2Oc3ccc(Br)cc3C(=O)[C@H]2OC(=O)NCCc2ccc(OC)c(OC)c2)c1,33% (inactive),–
CC(C)[C@@H](OCc1ccccc1)[C@H](C)C=NOC[C@@H](C)[C@H](OCc1ccccc1)C(C)C,8.86% [at 8.59 µM] (inactive),–
N#Cc1c(Cl)c(Cl)c(Cl)c(C#N)c1Cl,–,2.24 µM (active)
CN1CCC[C@@H]1CCO[C@](C)(c1ccccc1)c1ccc(Cl)cc1,-29.2% [at 17.8 µM] (inactive),–
Cc1csc(-c2nc3ccccc3n2C)n1,29.1% (inactive),–
Cc1nc2cc(NC(=O)[C@@H]3C[C@@H](Sc4ccccn4)CN3Cc3ccccc3C)ccc2s1,-6.47% (inactive),–
Cc1ccc(-c2cc(=O)c3ccc(Cl)cc3[nH]2)cc1,0.446% (inactive),–

SMILES,"activity change, negative = inhibition",Potency
C#C[C@]1(O)CC[C@H]2[C@@H]3CCC4=CC(=O)CC[C@@H]4[C@H]3CC[C@@]21CC,-26.1% (inactive),–
COc1ccc(CCNc2ncnc3sc(C(=O)N4CCCC4)c(C)c23)cc1OC,-8.35% (inactive),–
COC1=C[C@H](C(=O)NCCNC(C)=O)[C@H](C)[C@@H](c2ccccc2)CC1=O,-0.439% [at 8.59 µM] (inactive),–
CN(C)CCc1c[nH]c2ccc(Cn3cncn3)cc12,5.48% (inactive),–
O=c1c(CN2CCOc3ccc(CN4CCC(Oc5cccnc5)CC4)cc3C2)coc2ccccc12,-25.2% (inactive),–
COC12CC[C@@]3(C[C@@H]1C(C)(O)C(C)(C)C)[C@H]1Cc4ccc(O)c5c4[C@@]3(CCN1CC1CC1)[C@H]2O5 (some centres undefined),–,28.2 µM (active)
COCC(=O)Nc1cc(C(=O)N2CCCC(c3ccccc3)CC2)c2c(c1)nc(-c1ccncc1)n2C (centres undefined),-11.7% (inactive),–
CC1=C(/C=C/C(C)=C/C=C/C(C)=C/C=C/C=C(C)/C=C/C=C(C)/C=C/C2=C(C)CCCC2(C)C)C(C)(C)CCC1,9.81% (inactive),–
c1ccc(CN2CCN(Cc3ccc4c(c3)CN(Cc3c[nH]c5ccccc35)CCO4)CC2)nc1,-8.46% (inactive),–
C[C@@H]1C[C@H]2CC[C@H](O2)[C@H](C)C(=O)O[C@@H](C)C[C@@H]2CC[C@@H](O2)[C@@H](C)C(=O)O[C@H](C)C[C@H]2CC[C@H](O2)[C@H](C)C(=O)O[C@@H](C)C[C@@H]2CC[C@@H](O2)[C@@H](C)C(=O)O1,–,0.562 µM (active)
C=C1/C(=C\C=C2\CCCC3(C)C2CCC3C(C)/C=C/C(O)C2CC2)CC(O)CC1O (centres undefined),–,10 µM (active)
CCCN(C/C=C/I)C1CCc2ccc(O)cc2C1 (centres undefined),3.69% (inactive),–
O=C(Nc1ccc(C(=O)O)c(O)c1)c1ccccc1,-5.82% (inactive),–
O=C(OCc1ccccc1)c1ccc(O)cc1,5.78% (inactive),–
CCOC(=O)C1=C(C(=O)OCC)C(C(=O)OCC)N(S(=O)(=O)C(F)(F)F)c2ccccc21 (centres undefined),-6.28% (inactive),–
c1ccc2c(c1)[I+]c1ccccc1-2,–,0.891 µM (active)
C=C(C)C1CC=C(CO)CC1 (centres undefined),inactive,–
COc1cc(C(=O)N2CCOCC2)cc(OC)c1OC,inactive,–
Cc1cc2oc(=O)cc(-c3ccccc3)c2c(C)c1/C=C/c1ccc(F)cc1,-26.5% (inactive),–
